# This is a sample that favours compounds with a hit; in the whole collection about 4.8% have one here.
# Mdm2 MdmX PPI = disrupts the human Mdm2-MdmX interaction. O15151+Q00987. SaOS-2 split-luciferase Mdm2/MdmX complementation, luminescence. inhibition, % at 8 µM. 330,000 compounds, 3% hits. AID 485346;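 active = inhibition of at least 50% at 8 µM in the primary screen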
# Target sequence (O15151 whole entry, looked up): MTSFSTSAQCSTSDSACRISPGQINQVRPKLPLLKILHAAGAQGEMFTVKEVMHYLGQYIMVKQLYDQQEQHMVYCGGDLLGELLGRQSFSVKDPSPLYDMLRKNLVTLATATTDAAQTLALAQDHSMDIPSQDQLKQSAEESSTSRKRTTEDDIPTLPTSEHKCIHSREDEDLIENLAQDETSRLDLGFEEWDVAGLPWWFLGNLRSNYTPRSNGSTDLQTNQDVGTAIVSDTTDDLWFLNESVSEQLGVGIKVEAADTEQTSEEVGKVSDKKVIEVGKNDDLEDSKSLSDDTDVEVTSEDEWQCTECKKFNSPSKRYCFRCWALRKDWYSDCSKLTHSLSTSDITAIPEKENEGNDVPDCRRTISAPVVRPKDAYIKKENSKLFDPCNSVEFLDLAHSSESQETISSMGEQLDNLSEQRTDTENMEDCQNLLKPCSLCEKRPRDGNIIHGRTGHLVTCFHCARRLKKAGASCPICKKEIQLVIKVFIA
# Target sequence (Q00987 whole entry, looked up): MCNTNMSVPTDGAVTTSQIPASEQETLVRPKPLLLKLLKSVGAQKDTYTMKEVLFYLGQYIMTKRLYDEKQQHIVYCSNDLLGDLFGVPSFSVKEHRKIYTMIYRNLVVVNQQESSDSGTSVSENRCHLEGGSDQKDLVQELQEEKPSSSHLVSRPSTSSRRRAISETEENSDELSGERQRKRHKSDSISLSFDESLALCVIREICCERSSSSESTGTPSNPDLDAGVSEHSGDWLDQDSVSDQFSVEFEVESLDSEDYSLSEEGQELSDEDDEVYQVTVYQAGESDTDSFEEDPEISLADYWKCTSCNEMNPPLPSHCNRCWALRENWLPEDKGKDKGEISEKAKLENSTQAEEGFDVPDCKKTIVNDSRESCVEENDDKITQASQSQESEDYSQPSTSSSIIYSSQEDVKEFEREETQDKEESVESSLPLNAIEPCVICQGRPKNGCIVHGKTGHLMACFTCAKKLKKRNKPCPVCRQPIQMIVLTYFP
# CSC inhib = blocks cancer stem cells; inhibition, % at 7.5 µM; AID 2717; cancer stem cell-like cells viability, luminescence; 300,000 compounds, 1.1% hits; in the data active = inhibition above about 75%; inconclusive = no clear call, values can overlap the other calls; tested in HMLE shEcad cells
# Beta cell apopt = beta cell apoptosis inhibition. INS-1E cytokine-induced death, ATP luminescence, 48 h; percent of positive-control rescue, neutral wells zero. protection from apoptosis, % (no concentration beside the values). 300,000 compounds, 0.8% hits. AID 435005;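 active = Every replicate reaches about 75%, or at least half do and their mean reaches it too, limit read from the data; inconclusive = At least half of replicates reach the limit but their mean does not; inactive = Under half of replicates reach the limit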;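 note: 0% = cytokine-treated negative control wells and 100% = positive control rescue; higher means more ATP so stronger rescue from cytokine killing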
# Calb FLC = affects C. albicans growth with fluconazole | C. albicans CaCi-2 (fluconazole-resistant clinical isolate) + fluconazole, Alamar Blue growth, 48 h | growth inhibition, % (concentration not given with the values) | 300,000 compounds, 0.57% hits | AID 1979;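 active = growth inhibition above about 58% in most replicates, limit read from the data, passing the limit was not always enough; inconclusive = exactly half the replicates above a set limit; inactive = most replicates below a set limit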;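 note: all wells also contain fluconazole at 8 µg/ml as a sub-toxic cotreatment; 0% = median of DMSO wells and 100% = median of geldanamycin control wells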
# MPTP block = inhibitors of mitochondrial permeability transition pore; isolated mouse mitochondria, Ca2+ swelling absorbance, 30 min; inhibition, % at 10 µM; 360,000 compounds, 1.4% hits; AID 602449;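 active = inhibition of 50% or more, scaled per plate between neutral and stimulator controls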;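 note: 0% = DMSO wells given calcium and 100% = 1 mM EGTA wells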
# Mdm2-MdmX conf = human Mdm2/MdmX binding inhibition, confirmed; inhibition, % at 8 µM; luminescent assay; 10,000 compounds, 55% hits; AID 489028; shares compounds with Mdm2 MdmX PPI; in the data active = inhibition above about 40%
# Full FLuc ctr = counter-screen for Mdm2/MdmX inhibitors: full-length luciferase; shares compounds with Mdm2 MdmX PPI; 6,200 compounds, 77% hits; SaOS-2 full-length luciferase counterscreen, luminescence; inhibition, % at 8 µM;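 active = mean inhibition at 8 µM reaching about 37%, which flags the compound as non-specific, limit read from the data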;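 note: p53-null SaOS-2 cells with luciferase driven by a doxycycline-inducible promoter; compound on cells about two nights before reading with doxycycline added after day one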
# * = called active by the depositor; ? = inconclusive; . = no result shown.
SMILES,Mdm2 MdmX PPI,CSC inhib,Beta cell apopt,Calb FLC,MPTP block,Mdm2-MdmX conf,Full FLuc ctr
CC1(C)c2ssc(=S)c2-c2ccccc2N1C(=O)CSC1=NCCS1,51.9*,3.1,-7.1,10.7,-1.2,27.4,.
COc1cc2nc(Nc3ccc(F)cc3)nc(N)c2cc1OC,-0.4,10.5,-2.1,-0.6,-1.3,.,.
O=C(COc1ccccc1)Nc1c2c(nn1-c1ccccc1)CS(=O)C2 (stereo not drawn),-1.3,3.2,-1.5,-3.3,-0.4,.,.
Cc1ccc(NC(=O)CSc2nnc(NC(=O)C3CC3)s2)cc1,16.1,-11.6,-8.5,3.4,-0.8,.,.
COc1ccc(-c2c3c(nc4sc5c(=O)[nH]c(C)nc5c24)CCC3)cc1,66.9*,-0.8,27.7,8.1,-0.6,12.1,.
Cc1cccnc1NCc1ccc(O)c2ncccc12,57.0*,56.1,.,-26.8,-1.3,4.8,.
CCOc1ccc(N2C(=O)/C(=C/c3ccccc3)N=C2SC)cc1,-17.8,17.9,0.4,6.9,3.6,.,.
O=C(CCN1C(=O)/C(=C/c2ccccc2F)SC1=S)NCCc1ccc(O)cc1,71.4*,8.3,.,-7.2,49.2,53.0*,33.0
Cc1cc2c(cc1C)C(c1ccccc1OC(C)C)CC(=O)N2 (stereo not drawn),57.0*,95.9*,41.1,19.0,-0.4,55.0*,42.9*
C=CCOc1ccc(C(=O)Nc2ccccc2C(=O)NCc2cccnc2)cc1,57.7*,-3.1,0.4,5.9,-0.9,55.2*,60.8*
Cc1cccc(N2CCN(C(=O)c3ccc(S(=O)(=O)N(C)c4ccccc4)cc3)CC2)c1C,67.5*,56.9,-4.0,.,-0.5,58.8*,61.0*
COc1ccc(N2CCN(C(=O)Cc3csc(NC(=O)Nc4ccccc4OC)n3)CC2)cc1,25.1,.,5.8,-9.9,-2.0,.,.
Cc1cc(C(=O)NCc2cc(F)cc3c2OCOC3)nn1C,-9.1,-10.0,.,-16.3,0.4,.,.
Cc1ccc(S(=O)(=O)N2C3CCCCC3O[C@H]2CC(=O)OCc2ccccc2)cc1 (stereo partly drawn),.,.,.,.,3.2,.,.
COc1ccc2cc(-c3ccccc3)ncc2c1,-127.4,-3.1,4.6,-4.5,3.7,.,.
O=C(OCc1ccccc1)/C(=C/c1ccccc1Cl)NC(=O)c1ccco1,22.8,29.2,6.7,9.3,0.6,.,.
COc1ccc(Nc2nc(-c3ccccc3)nc3ccccc23)cc1,33.9,73.5,.,20.5,0.8,.,.
O=C(Nc1nnc(-c2ccc3c(c2)CCCC3)o1)c1ccccc1,57.3*,91.6*,7.4,87.6*,1.9,65.8*,47.2*
O=[N+]([O-])c1cc([N+](=O)[O-])c(Oc2cccnc2Br)cc1NN1CCCCC1,56.4*,32.9,-0.7,1.5,1.7,13.4,.
COC(=O)c1c(-c2ccc(OC)cc2)oc2ccc(-c3ccc(OC)nc3)cc12,82.0*,28.0,15.8,7.5,2.0,57.0*,44.6*
Cc1cccc2c1-c1sc(C(=O)NCCCN3CCC(C)CC3)cc1CO2,57.4*,16.0,3.8,-0.4,11.8,15.2,.
COC(=O)C[C@H]1CC[C@@H](NC(=O)c2ccncc2)[C@@H](CO)O1,.,.,.,.,-0.9,.,.
CC(C)[C@@H]1Cc2[nH][nH]c(=O)c2[C@H](c2ccc(F)cc2)O1,.,.,.,.,-1.9,.,.
CC(C)n1c(=S)[nH]c2scc(-c3cccs3)c2c1=O,4.3,31.7,1.3,47.1,15.7,.,.
CCNC(=O)C1(C)CCCN(C(=O)C2(c3ccc(Cl)cc3)CCCC2)C1 (stereo not drawn),.,.,.,.,-0.4,.,.
SMILES,Mdm2 MdmX PPI,CSC inhib,Beta cell apopt,Calb FLC,MPTP block,Mdm2-MdmX conf,Full FLuc ctr
CC(C)(C)C(=O)/C(=C/c1ccc(Cl)cc1)n1cncn1,98.9*,30.2,-52.2,-1.5,-0.1,99.5*,-0.4
CCC(=O)Nc1ccc(NC(=S)NC(=O)c2oc3ccccc3c2C)cc1,72.0*,-7.9,-5.9,-17.5,3.5,-17.1,.
COc1ccc(OCc2cccc(C(=O)NN)c2)cc1,-13.9,2.7,-5.8,10.6,-1.5,.,.
COc1ccc(N2CC(O)=C(c3nc(-c4ccc(Cl)cc4)cs3)C2=N)cc1,52.8*,-6.7,11.8,3.4,0.5,41.5*,62.6*
COc1ccccc1-c1cc(C(=O)N/N=C/c2ccc(C)s2)c2ccccc2n1,71.2*,-11.3,8.1,4.2,2.3,5.0,.
COc1ccccc1NS(=O)(=O)c1cc([N+](=O)[O-])ccc1N/N=C/c1c[nH]c2ccccc12,71.8*,68.1,4.6,-0.1,2.7,25.3,.
Cc1cn([C@H]2C[C@H](O)[C@@H](/C=C/C(=O)N3CCN(Cc4ccc(F)cc4)CC3)O2)c(=O)[nH]c1=O,.,.,.,.,-2.5,.,.
CC1Cc2c([nH]c3ccccc23)C2c3ccccc3CN12 (stereo not drawn),19.3,-1.0,-1.4,4.0,-1.4,.,.
COc1ccc(COc2ccsc2C(=O)Nc2ccc(Cl)c(Cl)c2)cc1,76.4*,16.6,-4.8,-15.2,2.7,6.5,.
CC(C)(C)C(=O)/C(=C\c1ccc([N+](=O)[O-])cc1)n1cncn1,99.4*,118.8*,112.0*,107.5*,.,100.1*,1.6
CC1(C)C(=S)N(Cc2ccccc2)c2ccccc21,17.4,-2.8,-13.0,-1.2,0.0,.,.
CN1CCN(C(=O)c2ccc(S(=O)(=O)N(C)c3ccccc3)cc2)CC1,.,.,.,.,-1.5,.,.
CC1(C(=O)Nc2cccc3ccccc23)CCN1C(=O)C1(c2ccccc2)CCCC1 (stereo not drawn),.,.,.,.,-0.4,.,.
O=C(Cn1c(=O)oc2cc(S(=O)(=O)N3CCCC3)ccc21)Nc1ccccn1,.,.,.,.,-0.9,.,.
O=C1C(SCCO)=C(SCCO)C(=O)c2ccccc21,81.9*,101.8*,99.2*,.,5.2,75.0*,21.4
NCC(=O)Nc1ccc(Cl)cc1C(=O)c1ccc[nH]1,63.5*,.,.,0.6,0.0,66.3*,40.4*
COc1cccc(-c2c(-c3ccccc3OC)ncn2Cc2cccc(-c3ccccc3)c2)c1,.,.,.,.,-0.2,.,.
CC(C)(C)n1nnnc1C(c1ccc(F)cc1)N(Cc1ccc(F)cc1)Cc1ccco1 (stereo not drawn),61.2*,24.3,76.7*,14.3,2.5,33.9,.
NS(=O)(=O)c1ccc(CCNC(=O)c2ccc([N+](=O)[O-])s2)cc1,9.5,4.9,3.0,0.3,-2.3,.,.
O=C(Nc1ccncc1)c1ccccc1F,51.3*,-2.1,1.1,-1.1,0.0,31.4,.
NC(=O)c1sc2nc3c(c(-c4ccco4)c2c1N)CCC3,76.9*,-13.1,-51.5,?,0.4,55.0*,24.9
NC(=S)N/N=C\c1c(OCc2ccccc2Cl)ccc2ccccc12,52.7*,28.1,37.5,33.7,-1.2,5.0,.
O=C(COC(=O)c1ccccc1[N+](=O)[O-])c1ccc2c(c1)OCO2,53.1*,-12.1,-8.9,-1.9,-1.6,82.9*,148.2*
COCCCn1c(SCC(=O)NC2CCS(=O)(=O)C2)nnc1-c1ccc(Cl)cc1 (stereo not drawn),4.1,11.0,-3.5,.,-0.4,.,.

# Source: PubChem BioAssay (several laboratories)
